Screening data as filed in PubChem BioAssay.
Rows were chosen to be rich in hits. Some 4.7% of all compounds tested hit in one or more screens of this group.
D1 antag: blocks dopamine activation of the human D1 receptor. P21728. HEK293 TREx D1 cells, calcium flux, dopamine EC80; hits give low values. activity change, negative = inhibition, % at 10 µM. 3.2% of 360,000 active; in the data active = activity change below about -30%; also: % is scaled to controls: 0 for no effect and ±100 for the full control effect
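Kinetic fluorescence of a calcium dye serves as the read-out. D1-expressing Hek293 Trex cells, induced overnight at 30 C, are exposed to compound for 180 s before an EC80 dopamine addition, then read 180 s further.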
D1 potentiator: potentiators of human D1 dopamine receptor; P21728; HEK293 TREx D1 cells, calcium flux, dopamine EC20 potentiation; potentiation, % at 10 µM; 0.036% of 360,000 active; AID 504651; in the data active = potentiation above about 30%; also: 0% is about no effect
TRHR enhancer: allosteric enhancers of human TRH receptor; TRHR cells, fluo-8 calcium fluorescence, EC20 TRH enhancement; 0.66% of 360,000 active; enhancement, % at 2 µM; P34981; AID 493056; in the data active = enhancement above about 30%; also: 0% is about no effect
Target sequence (P34981 whole entry, looked up): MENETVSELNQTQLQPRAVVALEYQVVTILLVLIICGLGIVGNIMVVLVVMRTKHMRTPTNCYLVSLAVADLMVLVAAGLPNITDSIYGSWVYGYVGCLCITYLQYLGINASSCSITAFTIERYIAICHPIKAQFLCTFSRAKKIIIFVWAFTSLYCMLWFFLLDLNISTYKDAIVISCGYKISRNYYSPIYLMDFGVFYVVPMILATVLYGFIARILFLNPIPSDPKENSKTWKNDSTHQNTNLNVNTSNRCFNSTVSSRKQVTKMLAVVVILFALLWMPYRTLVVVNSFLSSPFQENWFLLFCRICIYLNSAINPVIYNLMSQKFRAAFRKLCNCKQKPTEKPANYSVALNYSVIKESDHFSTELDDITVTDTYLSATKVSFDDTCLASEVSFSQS
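Enhancer read-out: after compound pinning and an initial kinetic agonist-mode read, an EC20 of TRH (10 nM final) was injected and fluo-8 calcium signal (Ex 480/Em 530) followed at 1 s/cycle for 100 cycles in TRHR-expressing cells.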
TRHR agonist: TRH receptor (human) agonism; P34981; TRHR cells, calcium flux fluo-8, FDSS agonist mode; activation, % at 2 µM; 0.18% of 360,000 active; also: 0% is about no effect
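Fluo-8-loaded TRHR cells; 10 s baseline, compound added, kinetic Ca2+ fluorescence read 1/s, agonist mode.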
D1 agonist: agonists of human D1 dopamine receptor; P21728; HEK293 T-REx D1 cells, calcium flux, agonist mode; activation, % at 2 µM; 1% of 360,000 active; also: 0% is about no effect
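Tetracycline-induced HEK293 TREx D1 cells, force-coupled to calcium signalling, were dye-loaded with a no-wash calcium kit. Compound was pin-added after a 10 s baseline. Fluorescence was read kinetically at 1 cycle/s for 180 s, with calcium rises flagged as agonism.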
Numbers without * were called inactive; . = no result shown. Rule as the data show it, unless noted: active = activation above about 30%; inactive = the rest.

SMILES	D1 antag	D1 potentiator	TRHR enhancer	TRHR agonist	D1 agonist
CC1CN(C(=O)N2c3ccccc3Sc3ccccc32)CC(C)O1 (stereo unspecified)	-33*	-14	2	1	2
CCCCOc1ccccc1Cn1c(=O)oc2ccccc21	4	1	-3	0	3
CCNc1ccc2noc3c2c1C(=O)c1ccccc1-3	-44*	3	31*	122*	313*
CC(=O)c1ccc(NC(=O)Cn2c(=O)oc3cc(S(=O)(=O)N4CCCCC4)ccc32)cc1	-2	-7	-4	0	1
CCc1cccc(C)c1Nc1c(-c2ccc(SC)cc2)nc2sccn12	-1	3	5	-1	1
COc1ccc(C(CNC(=O)c2cccc(NS(=O)(=O)c3ccccc3)c2)N(C)C)cc1 (stereo unspecified)	-8	-7	-2	0	3
O=C1C2C(c3ccccc3)=NN(c3ccccc3)C2C(=O)N1c1ccccc1 (stereo unspecified)	1	0	-2	0	0
CCC(=O)N1N=C(c2ccc(C)cc2)CC1c1ccco1 (stereo unspecified)	-37*	-3	3	-2	3
O=C1[C@H]2C(c3ccccc3)=NN(c3ccccc3)[C@H]2C(=O)N1c1ccccc1	-45*	-8	-1	-1	4
COc1ccc(OC)c(CNC(=O)C2CCN(S(=O)(=O)c3ccc4[nH]c(=O)oc4c3)CC2)c1	-23	-4	-4	0	0
CCOC(=O)NC(=O)/C(C#N)=C/c1ccc(N(C)C)cc1	-26	-5	13	10	31*
c1ccc(-c2ccccc2OCCCN2CCCC2)cc1	-39*	-3	-3	0	10
CCOC(=O)Cn1c(=N)n(CCOc2ccc(Br)cc2)c2ccccc21	-22	-2	2	3	51*
CCC(C)c1ccc(NC(=O)COC(=O)CCNC(=O)c2ccco2)cc1 (stereo unspecified)	-17	-2	4	0	4
O=C(CSCc1ccc(F)cc1)N1CCc2c([nH]c3ccccc23)C1c1ccc(Cl)cc1 (stereo unspecified)	-31*	-1	2	0	2
COc1ccc2nc(NC(=O)c3ccc(S(=O)(=O)N4CCCC(C)C4)cc3)sc2c1 (stereo unspecified)	7	2	0	0	1
CCOC(=O)c1cncc(C#CCOC(=O)Nc2ccc(OC(F)(F)F)cc2)c1	-34*	-8	-13	1	26
CCOC(=O)C1=C(COC(=O)c2cc(OC)c(OC)cc2[N+](=O)[O-])NC(=O)NC1C (stereo unspecified)	-11	-2	4	0	2
Cn1nnc2cc(C(=O)NC(C)(C)C)ccc21	-3	-4	2	0	1
O=C(/C=C/c1ccccc1)NCCSCc1ccc(Cl)cc1	-1	-8	-4	0	7
Cc1ccc(NC(=O)CN2C(=O)CSc3ccc(S(=O)(=O)N4CCCC4)cc32)cc1F	-4	-2	0	1	3
COc1ccc(N(C(=O)c2ccc(Cl)cc2)S(=O)(=O)c2ccc(C)cc2)cc1	-14	-1	-3	2	5
CNC[C@H](CC1CCCCC1)NC[C@H](Cc1ccccc1)NCCC12CC3CC(CC(C3)C1)C2	8	4	7	1	32*
CCc1noc(C)c1C(=O)Oc1ccc(N(C)S(=O)(=O)c2ccccc2)cc1	4	6	5	0	36*
CC1CCC2(CC1)SCC(=O)N2c1ccccc1 (stereo unspecified)	13	-5	1	0	1
SMILES	D1 antag	D1 potentiator	TRHR enhancer	TRHR agonist	D1 agonist
COc1ccc(-n2c(=O)c3ccc(C(=O)NCc4ccc(C)cc4)cc3n(Cc3ccc(C)cc3)c2=O)cc1	12	-1	-5	0	4
O=C(O)c1ccc(/C=C2/SC(=S)N(Cc3ccccc3)C2=O)cc1	2	30*	4	0	2
COc1ccc(N2CCN(C(=O)C3CCCN(S(=O)(=O)c4ccc5c(c4)CCCN5C(C)=O)C3)CC2)cc1 (stereo unspecified)	-24	-2	4	0	1
COc1ccc(CCNC(=O)CCn2c(=O)c3cccn3c3ccc(F)cc32)cc1OC	-27	-3	21	0	1
Cc1nc(SCC(=O)c2ccc(Cl)cc2)c([N+](=O)[O-])[nH]1	-40*	-4	3	0	2
CO/N=C\CC(=O)Nc1ccc(Cl)c(Cl)c1	-30*	-6	5	0	6
N#C/C(=C\c1ccc(N2CCOCC2)o1)c1ccccc1	9	-4	5	-2	0
COc1ccc(S(=O)(=O)N(CC(=O)NCCSc2ccccc2)c2ccc(Cl)cc2)cc1	-8	2	6	-1	36*
COc1cc2[nH]c(=O)n(CCCC(=O)N(C)Cc3ccccc3)c(=O)c2cc1OC	-1	0	8	0	2
O=C(O)c1cc(N/N=C/c2ccncc2)ccc1Cl	0	-2	1	1	1
O=C(NNC(=O)c1ccc(NC(=O)c2ccccc2)cc1)c1ccc(F)cc1	-67*	-3	-5	2	4
CCOC(=O)N1CCC(N2Cc3cccc(C(=O)Nc4ccc(CC)cc4)c3C2=O)CC1	-3	-1	3	1	1
CCOC(=O)CCN(c1ccccc1)S(=O)(=O)c1ccc2[nH]c(=O)ccc2c1	7	-3	-1	0	0
CC(C)[C@H](NS(=O)(=O)c1cccc(C(F)(F)F)c1)C(=O)OCC(N)=O	0	5	39*	2	2
Cc1ccc(-n2nnnc2SCC(=O)Nc2ccc(N3CCN(C)CC3)cc2)c(C)c1	-60*	-7	-3	-1	13
S=C(Nc1ccc(Cl)c(Cl)c1)NC1CCCCC1	-41*	-4	-9	1	29
Cc1nn(C)c(C)c1S(=O)(=O)N(CC(=O)NCCc1ccccc1)c1ccc(C(C)C)cc1	-19	-1	-2	-1	-1
CNC(=O)Cn1cc(S(=O)(=O)Cc2ccccc2F)c2ccccc21	-10	0	-10	0	-1
C/C(=N\NC(=O)c1cc(C)nc2ccccc12)c1ccncc1	-43*	-3	2	0	0
C#CCOCCOCCOCCNc1nc(N2CCOCC2)nc(N2CCN(C(=O)[C@H](CCCCN)n3cc([C@@H](N)C(C)CC)nn3)CC2)n1 (stereo partly specified)	-35*	-3	2	1	6
CCCNC(=O)Cn1c(=O)c2cccn2c2cccnc21	2	-2	-12	1	0
CN(C)c1ccnc(Oc2ccc(Cl)cc2)c1C#N	8	-10	5	0	21
O=C(CCCCn1c(=O)c2ccccc2n(Cc2ccccc2Cl)c1=O)NCc1ccc2c(c1)OCO2	-2	2	2	-1	1
O=C(O)c1ccc2c(c1)C(=O)N([C@H](Cc1ccc(O)c(O)c1)C(=O)O)C2=O	-22	-8	4	0	6
CCCc1c(C)nc(N2CCN(c3ccc(F)cc3)CC2)[nH]c1=O	-30*	-1	-4	0	13
